# Test results taken from ChEMBL document CHEMBL3433997, “St. Jude Leishmania screening dataset” (2016).
# Target: Solute carrier family 2, facilitated glucose transporter member 1 (Homo sapiens) (UniProt P11166)
# Assay: ST_JUDE_LEISH: Cytotoxicity at 2uM final concentration against transgenic Leishmania Mexicana promastigotes LmGLUT1 that are glucose transport deficient and complemented with the human glucose transporter GLUT1. Activity is measured by DNA content using SYBR green in vitro
# Format: functional
# Sequence of Solute carrier family 2, facilitated glucose transporter member 1 (Homo sapiens) (P11166 whole entry): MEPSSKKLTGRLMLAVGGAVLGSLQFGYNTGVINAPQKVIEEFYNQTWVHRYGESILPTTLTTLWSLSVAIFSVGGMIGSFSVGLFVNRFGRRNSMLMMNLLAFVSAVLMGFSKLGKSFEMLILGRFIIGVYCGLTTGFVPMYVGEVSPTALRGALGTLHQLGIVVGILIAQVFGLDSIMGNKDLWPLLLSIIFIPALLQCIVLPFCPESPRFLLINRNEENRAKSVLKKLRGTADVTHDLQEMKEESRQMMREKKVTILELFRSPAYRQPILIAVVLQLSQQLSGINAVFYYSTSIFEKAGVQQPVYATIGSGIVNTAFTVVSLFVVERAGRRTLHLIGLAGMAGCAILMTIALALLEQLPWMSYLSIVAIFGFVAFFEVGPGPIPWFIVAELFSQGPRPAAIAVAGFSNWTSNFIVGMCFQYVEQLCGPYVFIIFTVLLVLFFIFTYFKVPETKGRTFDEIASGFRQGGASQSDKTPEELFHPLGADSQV
row,Compound,inhibition [%]
1,COc1ccc(-c2c(-c3ccc(OCc4ccccc4)cc3O)n[nH]c2C(F)(F)F)cc1,3.36
2,COc1ccc(NC(=O)[C@H](CC(C)C)Nc2ccnc(NCCc3ccc(F)cc3)n2)cc1,1.22
3,CC(C)C1=NC(=O)c2cc([N+](=O)[O-])ccc2CN1,1.78
4,O=C(Nc1ccc(Cl)cc1)Nc1ccc(-c2csc(-c3nc4ccccc4[nH]3)c2)cc1,0.59
5,CC(CN1CCN(C)CC1)C(=O)Nc1ccc(-c2csc(-c3nc4ccccc4[nH]3)c2)cc1 (stereo not given),4.03
6,O=C(Cc1c[nH]cn1)Nc1cccc(-c2cccc(-c3nc4cc(C(F)(F)F)ccc4[nH]3)c2)c1,9.44
7,CCN(CC)CCN(Cc1ccc(-c2ccc(C(F)(F)F)cc2)cc1)C(=O)Cn1c(CCc2cccc(F)c2F)nc(=O)c2ccccc21,1.51
8,N#Cc1ccc2c(c1)CCN(CCC1CCC(NC(=O)Nc3ccncc3)CC1)C2 (stereo not given),5.14
9,COc1c(C2CCN(CCCCNC(=O)c3ccc(-c4ccc(C(F)(F)F)cc4)c(C(=O)OC(C)C)c3)CC2)ccc2c1CCCC2,1.36
10,CCOc1ccc(-c2n[nH]c(C(F)(F)F)c2-c2ccccc2OC)c(O)c1,2.44
11,Cc1ccn2c(N(Cc3ccccc3)C(=O)c3ccc(Cl)c(Cl)c3)c(-c3ccccc3)nc2c1,4.28
12,COc1ccc(C=NN=c2cc(C)[nH]c3ccccc23)c(OC)c1,54.4
13,N[C@@H](CCNCc1ccc(-c2cccnc2)cc1)Cc1ccc(F)c(F)c1,0.43
14,COc1ccc2ccc(OC)c(CNCCCCCCNCc3c(OC)ccc4ccc(OC)cc34)c2c1,5.41
15,O=C(NCc1cccc(F)c1)Nc1cccc(-c2cccc(-c3nc4cc(C(F)(F)F)ccc4[nH]3)c2)c1,0.12
16,O=[N+]([O-])c1ccc(C(O)P(=O)(c2ccccc2)c2ccccc2)cc1 (stereo not given),-0.33
17,Cc1cc(=NN=Cc2cccc(F)c2)c2cc(F)ccc2[nH]1,8.18
18,COc1ccc(S(=O)(=O)N2CCC3(CC2)OCC(=O)NC3c2ccc(Cl)c(Cl)c2)cc1 (stereo not given),2.93
19,O=C(Nc1cccc(CN2CCCN(Cc3cccc(F)c3)CC2)c1)c1ccc(Cl)c(Cl)c1,4.11
20,Cc1cc(N[C@@H](CC(C)C)C(=O)NCc2cccc(F)c2)nc(Nc2ccccc2)n1,4.15

row,Compound,inhibition [%]
1,CCOC(=O)c1cccc(NC(=N)Nc2nc(C)cc(NCCc3ccccc3)n2)c1,7.04
2,CN(C)Cc1ccc(CN2CCN(CCOc3ccc(-c4ccc(Cl)cc4)cc3)CC2)o1,22.7
3,O=C(c1cc(-c2ccccc2)n[nH]1)N1CCN(S(=O)(=O)c2ccc(Cl)s2)CC1,4.06
4,O=C(C=Cc1ccc(Cl)c(Cl)c1)NCCCCCN1CCC(CCCNS(=O)(=O)c2cccc(C(F)(F)F)c2)CC1,0.51
5,COc1cc(Nc2ccnc3cc(-c4ccccn4)ccc23)cc(OC)c1OC,5.56
6,O=C(/C=C/c1ccc(Cl)c(Cl)c1)NCCCCCN1CCC(NC(=O)Nc2ccccc2F)CC1,0.1
7,CCNc1cc(C(=O)N[C@@H](Cc2ccccc2)[C@H](O)CNC(CC)c2cccc(Cl)c2)cc(N2CCCCS2(=O)=O)c1 (stereo not given in full),4.81
8,CCCCNC(=O)[C@@H]1CCCN1C(=O)c1ccc(O)c(-c2ccc(Cl)c(Cl)c2)c1,1.42
9,COc1ccc(Nc2ncc3c(-c4cccc(NC(=O)CC(C)C)c4)c[nH]c3n2)cc1OC,7.31
10,Cc1cccc2nc(-c3ccc(-c4ccc(CN5CCN(CCO)CC5)cc4)cc3)[nH]c12,25.5
11,CC(C)(CNCc1ccc(Cl)cc1)c1nc(-c2ccc(Cl)c(O)c2)c(-c2ccncc2)[nH]1,0.66
12,CC(C)(C)c1ccc(-c2csc(NC(=O)CC(c3ccccc3)c3ccccc3)n2)cc1,1.4
13,O=c1cc(NCCCNCc2ccc(Cl)c(Cl)c2)[nH]c2ccc(C(F)(F)F)cc12,2.13
14,COCCN1CCN(Cc2ccc(-c3cccc(-c4nc5ccccc5[nH]4)c3)cc2)CC1,-3.03
15,Cc1[nH]c(C)c(-c2ccc(OCc3cc(C(F)(F)F)cc(C(F)(F)F)c3)nc2)c(=O)c1Br,10.1
16,CCCCCCCCS(=O)(=O)NCCCC1CCN(CCCCCNC(=O)C=Cc2ccc(Cl)c(Cl)c2)CC1,2.57
17,CC(C)(C)c1nn(-c2ccccc2)c2[nH]c(=O)c(CNCCc3ccccc3)cc12,0.22
18,CCc1cc(Br)c2c(c1)C(NCCCNc1cc(=O)c3ccccc3[nH]1)CCN2 (stereo not given),3.82
19,O=C(Nc1cccc(N2CCC(NCc3cnn(-c4cccc(F)c4)c3)CC2)c1)c1ccncc1,-0.97
20,FC(F)(F)c1cc(C(F)(F)F)c2cc(CNCCCNc3nc4ccccc4[nH]3)[nH]c2c1,-1.02

# Target: Hexose transporter 1 (Plasmodium falciparum) (UniProt O97467)
# Assay: ST_JUDE_LEISH: Cytotoxicity at 2uM final concentration against transgenic Leishmania Mexicana promastigotes LmPfHT that are glucose transport deficient and complemented with the Plasmodium falciparum hexose transporter. Activity is measured by DNA content using SYBR green in vitro
# Format: functional
row,Compound,inhibition [%]
1,COc1ccc(-c2c(-c3ccc(OCc4ccccc4)cc3O)n[nH]c2C(F)(F)F)cc1,1.26
2,COc1ccc(NC(=O)[C@H](CC(C)C)Nc2ccnc(NCCc3ccc(F)cc3)n2)cc1,1.43
3,CC(C)C1=NC(=O)c2cc([N+](=O)[O-])ccc2CN1,1.79
4,O=C(Nc1ccc(Cl)cc1)Nc1ccc(-c2csc(-c3nc4ccccc4[nH]3)c2)cc1,1.1
5,CC(CN1CCN(C)CC1)C(=O)Nc1ccc(-c2csc(-c3nc4ccccc4[nH]3)c2)cc1 (stereo not given),5.18
6,O=C(Cc1c[nH]cn1)Nc1cccc(-c2cccc(-c3nc4cc(C(F)(F)F)ccc4[nH]3)c2)c1,12.1
7,CCN(CC)CCN(Cc1ccc(-c2ccc(C(F)(F)F)cc2)cc1)C(=O)Cn1c(CCc2cccc(F)c2F)nc(=O)c2ccccc21,0.95
8,N#Cc1ccc2c(c1)CCN(CCC1CCC(NC(=O)Nc3ccncc3)CC1)C2 (stereo not given),3.65
9,COc1c(C2CCN(CCCCNC(=O)c3ccc(-c4ccc(C(F)(F)F)cc4)c(C(=O)OC(C)C)c3)CC2)ccc2c1CCCC2,1.79
10,CCOc1ccc(-c2n[nH]c(C(F)(F)F)c2-c2ccccc2OC)c(O)c1,1.89
11,Cc1ccn2c(N(Cc3ccccc3)C(=O)c3ccc(Cl)c(Cl)c3)c(-c3ccccc3)nc2c1,3.03
12,COc1ccc(C=NN=c2cc(C)[nH]c3ccccc23)c(OC)c1,66
13,N[C@@H](CCNCc1ccc(-c2cccnc2)cc1)Cc1ccc(F)c(F)c1,0.41
14,COc1ccc2ccc(OC)c(CNCCCCCCNCc3c(OC)ccc4ccc(OC)cc34)c2c1,9.06
15,O=C(NCc1cccc(F)c1)Nc1cccc(-c2cccc(-c3nc4cc(C(F)(F)F)ccc4[nH]3)c2)c1,2.8
16,O=[N+]([O-])c1ccc(C(O)P(=O)(c2ccccc2)c2ccccc2)cc1 (stereo not given),-0.85
17,Cc1cc(=NN=Cc2cccc(F)c2)c2cc(F)ccc2[nH]1,9.63
18,COc1ccc(S(=O)(=O)N2CCC3(CC2)OCC(=O)NC3c2ccc(Cl)c(Cl)c2)cc1 (stereo not given),1.47
19,O=C(Nc1cccc(CN2CCCN(Cc3cccc(F)c3)CC2)c1)c1ccc(Cl)c(Cl)c1,2.83
20,Cc1cc(N[C@@H](CC(C)C)C(=O)NCc2cccc(F)c2)nc(Nc2ccccc2)n1,2.87

row,Compound,inhibition [%]
1,CCOC(=O)c1cccc(NC(=N)Nc2nc(C)cc(NCCc3ccccc3)n2)c1,7.16
2,CN(C)Cc1ccc(CN2CCN(CCOc3ccc(-c4ccc(Cl)cc4)cc3)CC2)o1,13.8
3,O=C(c1cc(-c2ccccc2)n[nH]1)N1CCN(S(=O)(=O)c2ccc(Cl)s2)CC1,1.3
4,O=C(C=Cc1ccc(Cl)c(Cl)c1)NCCCCCN1CCC(CCCNS(=O)(=O)c2cccc(C(F)(F)F)c2)CC1,-1.72
5,COc1cc(Nc2ccnc3cc(-c4ccccn4)ccc23)cc(OC)c1OC,8.67
6,O=C(/C=C/c1ccc(Cl)c(Cl)c1)NCCCCCN1CCC(NC(=O)Nc2ccccc2F)CC1,4.13
7,CCNc1cc(C(=O)N[C@@H](Cc2ccccc2)[C@H](O)CNC(CC)c2cccc(Cl)c2)cc(N2CCCCS2(=O)=O)c1 (stereo not given in full),1.05
8,CCCCNC(=O)[C@@H]1CCCN1C(=O)c1ccc(O)c(-c2ccc(Cl)c(Cl)c2)c1,0.27
9,COc1ccc(Nc2ncc3c(-c4cccc(NC(=O)CC(C)C)c4)c[nH]c3n2)cc1OC,8.48
10,Cc1cccc2nc(-c3ccc(-c4ccc(CN5CCN(CCO)CC5)cc4)cc3)[nH]c12,31.3
11,CC(C)(CNCc1ccc(Cl)cc1)c1nc(-c2ccc(Cl)c(O)c2)c(-c2ccncc2)[nH]1,0.31
12,CC(C)(C)c1ccc(-c2csc(NC(=O)CC(c3ccccc3)c3ccccc3)n2)cc1,1.95
13,O=c1cc(NCCCNCc2ccc(Cl)c(Cl)c2)[nH]c2ccc(C(F)(F)F)cc12,1.67
14,COCCN1CCN(Cc2ccc(-c3cccc(-c4nc5ccccc5[nH]4)c3)cc2)CC1,-1.3
15,Cc1[nH]c(C)c(-c2ccc(OCc3cc(C(F)(F)F)cc(C(F)(F)F)c3)nc2)c(=O)c1Br,10.2
16,CCCCCCCCS(=O)(=O)NCCCC1CCN(CCCCCNC(=O)C=Cc2ccc(Cl)c(Cl)c2)CC1,-0.32
17,CC(C)(C)c1nn(-c2ccccc2)c2[nH]c(=O)c(CNCCc3ccccc3)cc12,-1.47
18,CCc1cc(Br)c2c(c1)C(NCCCNc1cc(=O)c3ccccc3[nH]1)CCN2 (stereo not given),2.76
19,O=C(Nc1cccc(N2CCC(NCc3cnn(-c4cccc(F)c4)c3)CC2)c1)c1ccncc1,0.64
20,FC(F)(F)c1cc(C(F)(F)F)c2cc(CNCCCNc3nc4ccccc4[nH]3)[nH]c2c1,0.32
